# PubChem BioAssay
# “And” between values parts separate entries of the source, which are not always exact repeats. Equal values may be shown once. The source made the active and inactive calls.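 Rule for the calls, unless noted: active = normalized viability below 100% at a tested concentration; inactive = the rest.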
# Experiments:
# [1] = compounds altering viability of human ES cells (AID 493140; call rule not given here;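 note: cells exposed to compounds for four days before counting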); settings: human embryonic stem cell survival screen; stronger effect = higher value
# [2] = molecular target: 6-phosphogluconate dehydrogenase, decarboxylating (Homo sapiens) (UniProt P52209); test: inhibition of human phosphogluconate dehydrogenase – biochemical, recombinant enzyme, NADPH absorbance, primary screen (AID 1159550;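 active = at least 20% inhibition of 6-phosphogluconate dehydrogenase activity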); settings: recombinant 6PGD, NADPH absorbance 341 nm; at 10 µM; stronger effect = higher value
# [3] = EMT-state selective cytotoxicity in co-culture – imaging, PC-3E GFP, TEM4-18 mCherry, primary screen (AID 1345086;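 active = compounds killing one labelled cell type while sparing the other, by normalised counts and ratio limits, not self-fluorescent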;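 for all read-outs here: cells exposed to compound for 72 h before imaging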;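 for red/green cell ratio (normalised): normalised mesenchymal count divided by normalised epithelial count so high means epithelial killing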); settings: PC-3E GFP / TEM4-18 mCherry co-culture, imaging cell counts, at 1 µM; for red/green cell ratio (normalised): actives lie on both sides, counts scaled to control wells, 1 = unselective
# [4] = MELAS cybrid and Rieske KO viability enhancers – cell-based, MELAS cybrids, Rieske KO mouse fibroblasts, CellTiter-Glo, primary screen (AID 1508586;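 active = mean z-score across replicates of 1.96 or higher in either the MELAS or the Rieske mutant cell line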;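 note: z relative to plate mean and SD of compound and empty wells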); settings: low glucose
# [5] = drug combination growth inhibition, ovarian cancer – cell-based, oncology-focused library, rucaparib conditional, profiling panel (AID 1508598); settings: patient-derived ovarian cancer cells, CellTiter-Glo viability, 144 h, stronger effect = lower value
# [6] = molecular target: NAD(+) hydrolase SARM1 (Homo sapiens) (UniProt Q6SZW1); test: blocking NAD cleavage by SARM1 SAM-TIR – cell lysate, NAD-Glo luminescence (AID 1508614;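 active = compound whose remaining NAD level is above about 45 nM, limit read from the data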;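 note: higher remaining NAD means stronger inhibition of SARM1 NADase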); settings: SAM-TIR HEK293T lysate NADase, at 1 µM, stronger effect = higher value
# [7] = molecular target: Mitogen-activated protein kinase 7 (Homo sapiens) (UniProt Q13164); test: Gal4-ERK5 driven luciferase induction – cell-based, HTS, primary screen (AID 1508626;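 active = luciferase signal above three times the same-plate solvent-only control wells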;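 note: luciferase driven by Gal4-ERK5 fusion binding five Gal4 sites before minimal TATA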); settings: HeLa Gal4-ERK5 transactivation, 18 h, at 5 µM, stronger effect = higher value
# [8] = viability loss with induced miR-34 in A549 – imaging, A549 dox-inducible miR-34, nuclei and caspase counts, primary screen (AID 1347080;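 active = compounds whose cell count with miR-34 switched on is under 0.7 times the count with it off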); settings: A549 miR-34 inducible, Hoechst nuclei count, 48 h
# [9] = galactose survival enhancers in mitochondrial complex I cybrids – cell-based, galactose medium, ATP luminescence, primary screen (AID 1645843;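 active = z-score of at least 1.8 in each of two replicates, scored against plate mean and spread of sample wells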;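 note: positive z means more ATP and so rescue of galactose-driven cybrid death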); settings: complex I mutant cybrid cells, 72 h, stronger effect = higher value
# [10] = P. berghei load reduction in hepatocytes – cell-based, HepG2, luciferase luminescence, HepG2 viability, primary screen (AID 624349; in the data active = parasite load remaining mostly below about 12%, no sharp cut-off; inactive = mostly above about 10%;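 note: 100% = mean of DMSO negative control wells on the same plate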); settings: P. berghei liver stage in HepG2, luciferase luminescence, concentration not given here; parasite load remaining: stronger effect = lower value; viability: measured here: HepG2 viability without parasites
# [11] = measured here: epithelial PC-3E GFP cell survival
# [12] = measured here: mesenchymal TEM4-18 mCherry cell survival
# [13] = MELAS cybrid survival, CellTiter-Glo 48 h, stronger effect = higher value
# [14] = Rieske KO mouse fibroblast survival, CellTiter-Glo 72 h
# [15] = stronger effect = lower value, cell number ratio, induced over uninduced
# [16] = measured here: relative caspase fold change +Dox/-Dox
# [17] = measured here: total cells with miR-34 induction, stronger effect = lower value
# [18] = measured here: total cells without miR-34 induction
# Sequence of Mitogen-activated protein kinase 7 (Homo sapiens) (Q13164 whole entry, looked up, the tested form may be a part): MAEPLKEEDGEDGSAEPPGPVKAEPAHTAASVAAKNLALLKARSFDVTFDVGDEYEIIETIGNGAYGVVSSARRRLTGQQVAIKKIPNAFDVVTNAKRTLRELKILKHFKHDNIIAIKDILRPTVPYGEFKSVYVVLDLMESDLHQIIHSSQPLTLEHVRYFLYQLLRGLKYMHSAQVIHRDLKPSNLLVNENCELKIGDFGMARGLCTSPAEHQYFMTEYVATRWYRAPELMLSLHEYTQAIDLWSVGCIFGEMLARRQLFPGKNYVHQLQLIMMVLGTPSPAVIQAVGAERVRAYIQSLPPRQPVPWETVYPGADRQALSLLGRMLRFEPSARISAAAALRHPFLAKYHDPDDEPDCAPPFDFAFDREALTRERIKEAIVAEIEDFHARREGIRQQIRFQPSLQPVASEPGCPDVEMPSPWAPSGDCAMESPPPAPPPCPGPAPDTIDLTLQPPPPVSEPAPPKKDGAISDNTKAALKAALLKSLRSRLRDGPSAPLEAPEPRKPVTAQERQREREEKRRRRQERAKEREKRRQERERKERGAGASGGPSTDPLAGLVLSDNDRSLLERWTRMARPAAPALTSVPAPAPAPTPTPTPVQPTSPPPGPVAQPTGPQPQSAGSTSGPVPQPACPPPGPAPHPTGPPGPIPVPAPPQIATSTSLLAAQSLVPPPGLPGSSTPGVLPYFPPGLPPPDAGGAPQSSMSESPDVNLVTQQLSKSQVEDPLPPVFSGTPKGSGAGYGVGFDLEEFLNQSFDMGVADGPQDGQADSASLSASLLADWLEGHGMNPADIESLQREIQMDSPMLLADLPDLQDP
# Sequence of 6-phosphogluconate dehydrogenase, decarboxylating (Homo sapiens) (P52209 whole entry, looked up): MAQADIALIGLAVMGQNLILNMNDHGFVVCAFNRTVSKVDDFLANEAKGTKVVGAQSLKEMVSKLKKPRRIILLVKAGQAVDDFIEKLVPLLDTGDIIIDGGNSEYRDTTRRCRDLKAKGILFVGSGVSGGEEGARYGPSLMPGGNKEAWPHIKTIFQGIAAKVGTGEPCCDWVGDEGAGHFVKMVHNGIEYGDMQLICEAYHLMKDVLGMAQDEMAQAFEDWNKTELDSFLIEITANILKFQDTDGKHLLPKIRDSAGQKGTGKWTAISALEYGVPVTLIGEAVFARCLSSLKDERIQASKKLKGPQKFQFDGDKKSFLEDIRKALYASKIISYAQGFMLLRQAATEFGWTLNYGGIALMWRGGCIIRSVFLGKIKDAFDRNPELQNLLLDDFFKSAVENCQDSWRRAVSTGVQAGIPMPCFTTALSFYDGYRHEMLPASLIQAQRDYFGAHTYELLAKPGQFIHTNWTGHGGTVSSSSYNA
# Sequence of NAD(+) hydrolase SARM1 (Homo sapiens) (Q6SZW1 whole entry, looked up, the tested form may be a part): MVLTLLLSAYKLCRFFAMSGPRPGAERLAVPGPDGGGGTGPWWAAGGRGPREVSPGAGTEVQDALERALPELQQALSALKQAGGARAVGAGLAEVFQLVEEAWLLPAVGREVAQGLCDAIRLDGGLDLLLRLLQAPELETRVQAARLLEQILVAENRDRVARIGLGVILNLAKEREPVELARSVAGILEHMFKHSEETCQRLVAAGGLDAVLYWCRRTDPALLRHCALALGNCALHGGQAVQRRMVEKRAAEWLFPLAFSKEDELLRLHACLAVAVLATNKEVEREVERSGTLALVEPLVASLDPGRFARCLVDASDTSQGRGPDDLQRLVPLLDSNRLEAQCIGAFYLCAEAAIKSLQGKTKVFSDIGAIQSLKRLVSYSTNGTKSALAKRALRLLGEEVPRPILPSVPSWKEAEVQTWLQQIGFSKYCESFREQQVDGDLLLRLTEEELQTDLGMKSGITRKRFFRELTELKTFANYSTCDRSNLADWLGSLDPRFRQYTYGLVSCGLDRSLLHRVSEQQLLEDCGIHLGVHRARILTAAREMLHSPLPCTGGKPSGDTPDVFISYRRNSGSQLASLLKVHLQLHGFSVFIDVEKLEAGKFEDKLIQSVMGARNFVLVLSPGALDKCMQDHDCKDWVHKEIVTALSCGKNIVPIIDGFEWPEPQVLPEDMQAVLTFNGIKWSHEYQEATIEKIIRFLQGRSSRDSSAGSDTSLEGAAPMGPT
smiles,measurement,setting,value
CC/C(=C(\c1ccccc1)c1ccc(OCCN(C)C)cc1)c1ccccc1,survival,[1],6.5 (inactive)
same,inhibition,[2],1.2% (inactive)
same,red/green cell ratio (normalised),[3],1.09 (inactive)
same,normalised cell number,[3]; [11],0.93
same,normalised cell number,[3]; [12],1.01
same,z-score,[4]; [13],-0.656 (inactive) and -1.22 (inactive)
same,z-score,[4]; [14],0.287 and -0.548
same,viability,"[5]; at 0.000305 µM, OCI-C5x cells, with rucaparib 10 µM, 100% = cells with rucaparib alone",93.5% (active)
same,viability,"[5]; at 0.000305 µM, OCI-C5x cells, without rucaparib",95.2% (active)
same,viability,"[5]; at 0.000305 µM, OCI-P5x cells, with rucaparib 20 µM, 100% = cells with rucaparib alone",89.3% (active)
same,viability,"[5]; at 0.000305 µM, OCI-P5x cells, without rucaparib",83.7% (active)
same,viability,"[5]; at 0.00122 µM, OCI-C5x cells, with rucaparib 10 µM, 100% = cells with rucaparib alone",109% (inactive)
same,viability,"[5]; at 0.00122 µM, OCI-C5x cells, without rucaparib",97.1% (active)
same,viability,"[5]; at 0.00122 µM, OCI-P5x cells, with rucaparib 20 µM, 100% = cells with rucaparib alone",92.3% (active)
same,viability,"[5]; at 0.00122 µM, OCI-P5x cells, without rucaparib",91.4% (active)
same,viability,"[5]; at 0.00488 µM, OCI-C5x cells, with rucaparib 10 µM, 100% = cells with rucaparib alone",103% (inactive)
same,viability,"[5]; at 0.00488 µM, OCI-C5x cells, without rucaparib",93.8% (active)
same,viability,"[5]; at 0.00488 µM, OCI-P5x cells, with rucaparib 20 µM, 100% = cells with rucaparib alone",101% (inactive)
same,viability,"[5]; at 0.00488 µM, OCI-P5x cells, without rucaparib",97.9% (active)
same,viability,"[5]; at 0.0195 µM, OCI-C5x cells, with rucaparib 10 µM, 100% = cells with rucaparib alone",107% (inactive)
same,viability,"[5]; at 0.0195 µM, OCI-C5x cells, without rucaparib",97.1% (active)
same,viability,"[5]; at 0.0195 µM, OCI-P5x cells, with rucaparib 20 µM, 100% = cells with rucaparib alone",89.8% (active)
same,viability,"[5]; at 0.0195 µM, OCI-P5x cells, without rucaparib",99.8% (active)
same,viability,"[5]; at 0.0781 µM, OCI-C5x cells, with rucaparib 10 µM, 100% = cells with rucaparib alone",99.2% (active)
same,viability,"[5]; at 0.0781 µM, OCI-C5x cells, without rucaparib",92.3% (active)
same,viability,"[5]; at 0.0781 µM, OCI-P5x cells, with rucaparib 20 µM, 100% = cells with rucaparib alone",97% (active)
same,viability,"[5]; at 0.0781 µM, OCI-P5x cells, without rucaparib",99.7% (active)
same,viability,"[5]; at 0.313 µM, OCI-C5x cells, with rucaparib 10 µM, 100% = cells with rucaparib alone",110% (inactive)
same,viability,"[5]; at 0.313 µM, OCI-C5x cells, without rucaparib",95.3% (active)
same,viability,"[5]; at 0.313 µM, OCI-P5x cells, with rucaparib 20 µM, 100% = cells with rucaparib alone",97.5% (active)
same,viability,"[5]; at 0.313 µM, OCI-P5x cells, without rucaparib",102% (inactive)
same,viability,"[5]; at 1.25 µM, OCI-C5x cells, with rucaparib 10 µM, 100% = cells with rucaparib alone",98.2% (active)
same,viability,"[5]; at 1.25 µM, OCI-C5x cells, without rucaparib",100% (inactive)
same,viability,"[5]; at 1.25 µM, OCI-P5x cells, with rucaparib 20 µM, 100% = cells with rucaparib alone",100% (inactive)
same,viability,"[5]; at 1.25 µM, OCI-P5x cells, without rucaparib",106% (inactive)
same,viability,"[5]; at 5 µM, OCI-C5x cells, with rucaparib 10 µM, 100% = cells with rucaparib alone",95.5% (active)
same,viability,"[5]; at 5 µM, OCI-C5x cells, without rucaparib",100% (active)
same,viability,"[5]; at 5 µM, OCI-P5x cells, with rucaparib 20 µM, 100% = cells with rucaparib alone",97.5% (active)
same,viability,"[5]; at 5 µM, OCI-P5x cells, without rucaparib",101% (inactive)
same,remaining NAD,[6],10 nM (inactive)
same,luciferase signal,[7],84 AU (inactive)
O=C(O[C@@H]1Cc2c(O)cc(O)cc2O[C@@H]1c1cc(O)c(O)c(O)c1-c1c([C@H]2Oc3cc(O)cc(O)c3C[C@H]2OC(=O)c2cc(O)c(O)c(O)c2)cc(O)c(O)c1O)c1cc(O)c(O)c(O)c1,inhibition,[2],-4.6% (inactive)
same,red/green cell ratio (normalised),[3],1.06 (inactive)
same,normalised cell number,[3]; [11],0.89
same,normalised cell number,[3]; [12],0.94
O=C1CC(c2ccccc2)Oc2ccccc21 (stereo unspecified),inhibition,[2],1.48% (inactive)
same,red/green cell ratio (normalised),[3],0.93 (inactive)
same,normalised cell number,[3]; [11],1.14
same,normalised cell number,[3]; [12],1.06
CCCCOc1cc(CC2CNC(=O)N2)ccc1OC (stereo unspecified),inhibition,[2],1.84% (inactive)
same,red/green cell ratio (normalised),[3],1.01 (inactive)
same,normalised cell number,[3]; [11],1.14
same,normalised cell number,[3]; [12],1.15
same,fold change,[8]; [15],0.994 (inactive) and 1.05 (inactive) and 0.91 (inactive)
same,fold change,[8]; [16],1.87 and 1.3 and 0.769
same,cell count,[8]; [17],10200 and 6130 and 8720
same,cell count,[8]; [18],10300 and 5830 and 9590
same,luciferase signal,[7],60 AU (inactive)
same,z-score,[9],0.26 (inactive) and -0.055 (inactive)
CCCCCCCC/C=C/CCCCCCCCOP(=O)([O-])OCC[N+](C)(C)C,inhibition,[2],17.1% (inactive)
same,red/green cell ratio (normalised),[3],0.71 (inactive)
same,normalised cell number,[3]; [11],1.36
same,normalised cell number,[3]; [12],0.96
COc1cc(OC)c2c(=O)cc(-c3ccccc3)oc2c1,inhibition,[2],13.7% (inactive)
same,red/green cell ratio (normalised),[3],0.95 (inactive)
same,normalised cell number,[3]; [11],1.06
same,normalised cell number,[3]; [12],1.01
COc1cc(OC)c2c(=O)c(-c3ccccc3)c(C)oc2c1OC,inhibition,[2],-9.49% (inactive)
same,red/green cell ratio (normalised),[3],1.02 (inactive)
same,normalised cell number,[3]; [11],1.09
same,normalised cell number,[3]; [12],1.11
CC1=C(CCC(=O)O)c2cc3nc(cc4[nH]c(cc5[nH]c(cc1n2)c(C)c5C(C)O)c(C)c4C(C)O)C(C)=C3CCC(=O)O (stereo unspecified),inhibition,[2],12.1% (inactive)
same,red/green cell ratio (normalised),[3],1.39 (inactive)
same,normalised cell number,[3]; [11],0.93
same,normalised cell number,[3]; [12],1.29
C=C1C2=CC(=O)O[C@@H](c3ccoc3)[C@]2(C)CCC1[C@@]1(C)C=CC(=O)C(C)(C)[C@@H]1CC(=O)OC (stereo partly specified),inhibition,[2],1.03% (inactive)
same,red/green cell ratio (normalised),[3],1.06 (inactive)
same,normalised cell number,[3]; [11],1.13
same,normalised cell number,[3]; [12],1.2
C=CCCCCCCCCCCCC(O)CC(O)CO (stereo unspecified) (tested in a mixture with another compound),inhibition,[2],-8.17% (inactive)
same,red/green cell ratio (normalised),[3],0.87 (inactive)
same,normalised cell number,[3]; [11],1.32
same,normalised cell number,[3]; [12],1.14
CCC(c1ccc(O)cc1)C(CC)c1ccc(O)cc1 (stereo unspecified),survival,[1],2.75 (inactive)
same,parasite load remaining,[10],53.4% (inactive) and 65.7% (inactive)
same,viability,[10],91.5% and 76.1%
same,inhibition,[2],-4.21% (inactive)
same,red/green cell ratio (normalised),[3],0.99 (inactive)
same,normalised cell number,[3]; [11],1.08
same,normalised cell number,[3]; [12],1.07
same,fold change,[8]; [15],0.875 (inactive) and 0.921 (inactive)
same,fold change,[8]; [16],1.39 and 0.838
same,cell count,[8]; [17],8210 and 9640
same,cell count,[8]; [18],9390 and 10500
same,z-score,[4]; [13],-0.359 (inactive) and -2.3 (inactive)
same,z-score,[4]; [14],0.432 and -0.759
same,luciferase signal,[7],40 AU (inactive)
c1ccc2c(Cc3c[nH]c4ccccc34)c[nH]c2c1,survival,[1],89.8 (inactive)
same,inhibition,[2],2.37% (inactive)
same,red/green cell ratio (normalised),[3],0.91 (inactive)
same,normalised cell number,[3]; [11],1.11
same,normalised cell number,[3]; [12],1.01
same,fold change,[8]; [15],0.926 (inactive)
same,fold change,[8]; [16],0.966
same,cell count,[8]; [17],4780
same,cell count,[8]; [18],5160
